# Test results reported in ChEMBL document CHEMBL3988442, “University of Dundee, Small-Polar-MMV Screening Library” (2021).
# In all, about 66,000 compounds went through this assay and about 960 (1.5%) showed an effect of 50% or more. The entries come from a sample that favours strong results as a whole.
# Tested on: Trypanosoma brucei
# Assay: Trypanosoma brucei 72 hour study
# Format: functional, organism-based
# Design: scale not given: in the data most compounds retested in dose-response had high values
smiles,measurement,setting,value
O=C(O)C1CC2(CCN(c3nccc4ccccc34)CC2)CN1 (configuration not stated),Percent Effect,"30 µM, 30.03 µM",23.73%
CN1CC2(CCNCC2)CC1C(=O)NCCCNc1cccnc1 (configuration not stated),Percent Effect,"30.3 µM, […]",-6.231%
O=C(NCc1cnn2cccnc12)C1CC2(CCNCC2)CN1 (configuration not stated),Percent Effect,"30 µM, 30.03 µM",54.89%
COc1ncccc1CN1C[C@H]2CCN(c3ncccn3)C[C@H]2C1.O=C(O)C(F)(F)F,Percent Effect,"30.3 µM, […]",-7.481%
OCC1N(Cc2ccco2)[C@H]2CC[C@]1(O)CC2 (some centres not stated),Percent Effect,"30.3 µM, […]",-9.73%
O=C(NCc1ccccn1)[C@]12COC[C@H]1CN(Cc1ccsc1)C2.O=C(O)C(F)(F)F.O=C(O)C(F)(F)F,Percent Effect,"30.3 µM, […]",-46.8%
Cc1noc(C)c1CN1C[C@@H]2COC[C@@H](C(=O)N3CCCO3)[C@@H]2C1,Percent Effect,"30.3 µM, […]",79.91%
Cc1cc(CN2C[C@@H]3COC[C@H](C(=O)N4CCCCO4)[C@@H]3C2)no1.O=C(O)C(F)(F)F,Percent Effect,"30.3 µM, […]",-104.8%
Cc1noc(C)c1CN1C[C@@H]2COC[C@H](C(=O)N3CCCO3)[C@@H]2C1,Percent Effect,"30.3 µM, […]",-103.2%
O=C(Nc1cccnc1)[C@H]1CN(Cc2nccs2)C[C@H]2OCC[C@@H]12.O=C(O)C(F)(F)F.O=C(O)C(F)(F)F.O=C(O)C(F)(F)F,Percent Effect,"30 µM, 30.03 µM",6.623%
Cc1cccc(CN2C(=O)C[C@H]3[C@@H]2CCN3CC2CC2)n1.O=C(O)C(F)(F)F.O=C(O)C(F)(F)F,Percent Effect,"30.3 µM, […]",9.244%
CNC(=O)c1ccc2c(c1)C1(CCN(C(C)C)CC1)C(=O)N2.O=C(O)C(F)(F)F,Percent Effect,"30.3 µM, […]",-29.31%
CCC1CNCc2cc3c(C)ccc(C)c3nc2O1 (configuration not stated),Percent Effect,"30.3 µM, […]",58.28%
CCC1CNCc2cc3c(OC)ccc(OC)c3nc2O1 (configuration not stated),Percent Effect,"30.3 µM, […]",8.287%
Cc1cccc(CN2CC[C@H]3OCC[C@@]3(C(=O)N3CCCO3)C2)n1.O=C(O)C(F)(F)F.O=C(O)C(F)(F)F,Percent Effect,"30.3 µM, […]",-52.48%
O=C(O)C(F)(F)F.O=C(O)C(F)(F)F.O=C([C@H]1C[C@H]2OCC[C@H]2N(Cc2cccnc2)C1)N1CCCCO1,Percent Effect,"30.3 µM, […]",-300.7%
O=C(C[C@@H]1COC[C@H]2CN(Cc3cccnc3)C[C@@H]12)NCC1CC1.O=C(O)C(F)(F)F.O=C(O)C(F)(F)F,Percent Effect,"30.3 µM, […]",-16.86%
CC1CN(CCc2ccncc2)CCO1 (configuration not stated),Percent Effect,"30 µM, 30.03 µM",-38.53%
CCC1CCCCN1CCc1ccncc1 (configuration not stated),Percent Effect,"30.3 µM, […]",96.43%
CN(c1ncccc1C#N)C1CCN(CCc2ccncc2)CC1,Percent Effect,"30 µM, 30.03 µM",-5.163%
Fc1cccc(CN2CCC3(CCN3c3ncccn3)C2)c1.O=C(O)C(F)(F)F (configuration not stated),Percent Effect,"30.3 µM, […]",-29.27%
COCCN1CCC2(COCc3cnc(-c4ccccc4)nc32)C1.O=C(O)C(F)(F)F (configuration not stated),Percent Effect,"30.3 µM, […]",-55.77%
CCOC(=O)[C@@H]1[C@@H](c2ccccc2)CN2CCNC[C@H]12,Percent Effect,"30.3 µM, […]",-24.8%
O=C1CSC(c2cccs2)c2cnn(C3CCCC3)c2N1 (configuration not stated),Percent Effect,"30 µM, 30.03 µM",106.7%
COC(=O)c1ccc(C2SCC(=O)Nc3c2cnn3C2CCCC2)cc1 (configuration not stated),Percent Effect,"30 µM, 30.03 µM",9.206%
O=C1CSC(c2ccc3c(c2)OCO3)c2cnn(C3CCCCC3)c2N1 (configuration not stated),Percent Effect,"30 µM, 30.03 µM",6.351%
CN1CCN(S(=O)(=O)c2cccc(F)c2)Cc2cccnc21.O=C(O)C(F)(F)F,Percent Effect,"30.3 µM, […]",-5.986%
COCCN1CCN(S(C)(=O)=O)Cc2ccc(C)nc21.O=C(O)C(F)(F)F,Percent Effect,"30.3 µM, […]",-28.84%
COCCN1CCN(c2ccc(C)nn2)Cc2ccc(C)nc21.O=C(O)C(F)(F)F.O=C(O)C(F)(F)F,Percent Effect,"30.3 µM, […]",6.262%
COCCN1CCN(c2cccc(C)n2)Cc2ccc(C)nc21.O=C(O)C(F)(F)F.O=C(O)C(F)(F)F,Percent Effect,"30.3 µM, […]",60.56%
COc1ccc(CNC(C)Cn2cccn2)c(OC)c1OC.Cl (configuration not stated),Percent Effect,"30.3 µM, […]",4.713%
same,Percent Effect,"10 mM, 10 mM as filed; unlikely as a test dose",-54.3%
COc1cc(CNC(C)Cn2cccn2)cc2c1OCO2.Cl (configuration not stated),Percent Effect,"30.3 µM, […]",-1.111%
COc1cc(CNCC(O)c2cccc(F)c2)cc2c1OCO2.Cl (configuration not stated),Percent Effect,"30.3 µM, […]",81.63%
COc1cc(CNCC(O)c2ccc(F)c(F)c2)cc2c1OCO2 (configuration not stated),Percent Effect,"30 µM, 30.03 µM",4.493%
COc1cc(CNCC(O)c2ccc(C)cc2)cc2c1OCCO2.Cl (configuration not stated),Percent Effect,"30 µM, 30.03 µM",42.56%
COc1cc(CNCC(O)c2ccc(C)cc2)cc2c1OCO2.Cl (configuration not stated),Percent Effect,"30.3 µM, […]",100.7%
COc1cc(CNC(C)Cn2ccnc2)cc2c1OCO2.Cl (configuration not stated),Percent Effect,"30.3 µM, […]",4.669%
Cl.Cl.c1cncc(COC[C@@H]2CCC[C@@]23CNCCO3)c1,Percent Effect,"30.3 µM, […]",-44.98%
CC(C)N1CCC2(CC1)C(=O)N(CCN(C)C)c1ccccc12.O=C(O)C(F)(F)F.O=C(O)C(F)(F)F,Percent Effect,"30.3 µM, […]",5.685%
O=C(O)C(F)(F)F.O=C(O)C(F)(F)F.O=C(O)C(F)(F)F.c1ccc(CN2CC[C@@H]3[C@@H](CO[C@@H]3CNc3ncccn3)C2)nc1,Percent Effect,"30.3 µM, […]",-6.943%
COc1ccc(CN2C[C@@H]3OCCN(c4ncccn4)[C@@H]3C2)cc1.O=C(O)C(F)(F)F.O=C(O)C(F)(F)F,Percent Effect,"30 µM, 30.03 µM",-40.73%
COc1cc2nc(NCc3ccc(C)nc3)nc(N)c2cc1OC,Percent Effect,"30.3 µM, […]",100.6%
O=C(C[C@@H]1COC[C@H]2CN(C3CCC3)C[C@@H]12)NCc1cccnc1.O=C(O)C(F)(F)F.O=C(O)C(F)(F)F,Percent Effect,"30.3 µM, […]",12.19%
COc1ccc(CCNCc2c(C)nn(C)c2N(C)C)cc1OC.Cl,Percent Effect,"30.3 µM, […]",-31.69%
O=C(c1ccc(Cl)cc1-n1cnnn1)N1CCC2(CC1)OCCO2,Percent Effect,"30 µM, 30.03 µM",-30.99%
O=C(c1ccccc1-n1cnnn1)N1CCC2(CC1)OCCO2,Percent Effect,"30 µM, 30.03 µM",-25.19%
